Data as given in PubChem BioAssay AID743315 (Broad Institute, 2014).
Measured potencies and affinities stand elsewhere. Calls of active or inactive are those of the source.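 How the source made its calls: active means cell killing, with a fitted active concentration at or below twice the top valid dose tested; inconclusive means flat curve with moderate cell loss, or an unreliable fit; inactive means effect in the rising direction, plus the rest.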

Test: loss of HEK293T viability via ATP – cell-based, plate reader, dry powder, set 10, cytotoxicity control, dose response (AID 743315)
Details: CellTiter-Glo ATP luminescence, 72 h; series mostly up to 26 µM
For `Cc1ccc(C(C)C)c(OCCn2c(=S)[nH]c3cccc(C)c32)c1`, the outcome was “inactive”. In the case of `COc1cccc(OCCn2c(=S)[nH]c3ccccc32)c1`, the outcome is reported as “inactive”. In the case of `Cc1ccc(C(C)C)c(OCCn2c(=S)[nH]c3cc(F)ccc32)c1`, the outcome is reported as “inactive”. In the case of `Cc1cccc2[nH]c(=S)n(CCOc3ccccc3)c12`, the outcome is reported as “inactive”. In the case of `Cc1ccc(C(C)C)c(OCCn2c(=S)[nH]c3c(F)cccc32)c1`, the outcome is reported as “inactive”. With `Cc1ccc(C(C)C)c(OCCn2c(=S)[nH]c3c(C)cccc32)c1` the outcome was “inactive”. In the case of `Fc1ccc2c(c1)[nH]c(=S)n2CCOc1ccccc1`, the outcome is reported as “inactive”. In the case of `Fc1ccc(OCCn2c(=S)[nH]c3ccccc32)cc1`, the outcome is reported as “inactive”. With `Cc1cccc(OCCn2c(=S)[nH]c3ccc(C(F)(F)F)cc32)c1` the outcome was “inactive”. For `Cc1cccc(OCCn2c(=S)[nH]c3cc(F)ccc32)c1`, the outcome was “inactive”. With `COc1ccc(OCCn2c(=S)[nH]c3ccccc32)cc1` the outcome was “inactive”. With `Cc1ccc(OCCn2c(=S)[nH]c3ccccc32)c(C(C)C)c1` the outcome was “inactive”. With `Cc1ccc(C(C)C)c(OCCn2c(=S)[nH]c3cccc(F)c32)c1` the outcome was “inactive”. For `Cc1ccc(C(C)C)c(OCCn2c(=S)[nH]c3c(Cl)cccc32)c1`, the outcome was “inactive”. With `O=c1[nH]c2ccccc2n1CCOc1ccccc1` the outcome was “inactive”. In the case of `CC(C)(C)c1ccc(OCCn2c(=S)[nH]c3ccccc32)cc1`, the outcome is reported as “inactive”. For `Cc1ccc(C(C)C)c(OCCn2c(=S)[nH]c3cccc(Cl)c32)c1`, the outcome was “inactive”. For `Cc1cccc(OCCn2c(=S)[nH]c3cc(C(F)(F)F)ccc32)c1`, the outcome was “inactive”. With `CCOc1ccc(OCCn2c(=S)[nH]c3ccccc32)cc1` the outcome was “inactive”.
